# Measured values as given in article PMC4336329 (PLoS ONE, 2015).
# Out of some 310,000 compounds screened, about 2,200 (0.71%) showed an effect of 50% or more. Effects have a minus sign here. Only a selection was taken, and strong results are over-represented in it overall.
# Molecular target: human ether-à-go-go-related gene (hERG) potassium channel (human, UniProt Q12809)
# Test: primary screen, population patch clamp on CHO cells stably expressing hERG; higher = less effect of the substance
# Method: Briefly, Chinese hamster ovary (CHO) cells stably expressing the hERG channel were dislodged from tissue culture flasks and dispensed into PPC plates. […] During the recording, background leak currents were estimated by a 100 ms step to -80 mV from an initial holding potential of -70 mV and subtracted from the subsequent current measurement. The campaign was conducted in two phases using slight differences in recording protocol. In the first phase, the initial voltage pulse used a 100 ms step to -30 mV from a holding potential of -70 mV, a 2 s conditioning step to +25 mV, and a 2 s test step to -30 mV. During the second phase of the screen, the potential during the conditioning step was raised to +45 mV. In both phases of the campaign, a secondary voltage pulse was applied using the same parameters as the second phase initial pulse. The initial and secondary pulses were applied in the absence of compound, and upon application of 1 μM and 10 μM test concentrations. Small molecule effects on hERG current density were quantified by […].
# Chain of human ether-à-go-go-related gene (hERG) potassium channel (Q12809 whole entry, looked up): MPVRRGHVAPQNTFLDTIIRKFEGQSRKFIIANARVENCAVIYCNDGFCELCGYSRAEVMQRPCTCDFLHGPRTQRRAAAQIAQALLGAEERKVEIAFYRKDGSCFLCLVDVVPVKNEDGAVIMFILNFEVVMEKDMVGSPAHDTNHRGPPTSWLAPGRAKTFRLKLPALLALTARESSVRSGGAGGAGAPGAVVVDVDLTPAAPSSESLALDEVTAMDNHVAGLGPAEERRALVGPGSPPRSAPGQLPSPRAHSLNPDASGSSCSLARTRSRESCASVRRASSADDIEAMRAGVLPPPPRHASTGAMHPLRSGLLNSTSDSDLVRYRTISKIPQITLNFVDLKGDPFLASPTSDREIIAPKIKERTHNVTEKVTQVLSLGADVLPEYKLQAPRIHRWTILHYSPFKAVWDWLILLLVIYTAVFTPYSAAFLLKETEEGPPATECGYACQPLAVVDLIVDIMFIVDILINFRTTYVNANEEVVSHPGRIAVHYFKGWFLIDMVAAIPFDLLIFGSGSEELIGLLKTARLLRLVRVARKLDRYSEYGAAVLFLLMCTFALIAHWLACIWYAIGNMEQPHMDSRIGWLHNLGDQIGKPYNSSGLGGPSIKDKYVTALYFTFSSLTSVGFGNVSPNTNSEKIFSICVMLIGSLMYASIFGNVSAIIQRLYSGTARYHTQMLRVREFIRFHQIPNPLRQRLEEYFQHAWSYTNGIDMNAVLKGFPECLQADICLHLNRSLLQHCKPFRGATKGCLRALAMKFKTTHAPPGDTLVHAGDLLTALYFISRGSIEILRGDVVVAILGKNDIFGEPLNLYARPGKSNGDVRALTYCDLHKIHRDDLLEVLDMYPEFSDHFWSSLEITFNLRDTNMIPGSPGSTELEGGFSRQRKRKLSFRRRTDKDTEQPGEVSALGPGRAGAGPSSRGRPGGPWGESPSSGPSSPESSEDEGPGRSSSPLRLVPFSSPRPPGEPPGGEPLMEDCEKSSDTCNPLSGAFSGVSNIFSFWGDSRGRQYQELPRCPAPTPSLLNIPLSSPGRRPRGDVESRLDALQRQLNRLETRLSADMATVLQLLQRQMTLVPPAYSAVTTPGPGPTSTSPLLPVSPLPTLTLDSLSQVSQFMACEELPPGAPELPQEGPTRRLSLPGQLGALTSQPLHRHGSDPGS
row,SMILES,"hERG current change (%, negative = inhibition) at 1uM"
1,COCCN1C(=O)C(=O)/C(=C(/O)c2ccc(S(=O)(=O)N3CCCCC3)cc2)C1c1ccc(OC)cc1 (centres unmarked),11.9%
2,Cl.O=C(NCCN1CCCC1)c1ccc(Br)cc1,3.38%
3,O=C(CN(Cc1ccccc1)S(=O)(=O)c1ccc(Br)cc1)NCC1CCCO1 (centres unmarked),-80.5%
4,CN(C)c1ccc(/C=C(/NC(=O)c2ccccc2)C(=O)NCCN2CCOCC2)cc1,16.1%
5,O=[N+]([O-])c1cccc2c(N3CCOCC3)ccnc12,10%
6,CC(C)OCCCN1CN(S(=O)(=O)c2ccc(Cl)cc2)c2nc3ccccc3nc21,13.8%
7,Cc1ccc(/C=C(\NC(=O)c2ccc(C)cc2)C(=O)NCCCn2ccnc2)cc1,-87%
8,COCCNC(=S)Nc1ccc2nc(N3CCN(C)CC3)cc(C)c2c1,9.02%
9,Cc1cc(NC(=O)c2ccccc2)n(-c2ccccc2)n1,12.1%
10,CC(C)CCCN1C(Nc2ccccc2)=NC[C@@H]1C,-0.21%
11,CCCCCCCNC1=CC(=O)CC(c2ccccc2)C1 (centres unmarked),-63.2%
12,CCOC(=O)N1CCN(C(=O)/C(=C/c2ccc(OC)cc2)NC(=O)c2ccccc2)CC1,-27.1%
13,CCOC(=O)CSC1=NC(=O)/C(=C/c2ccc(Br)cc2)S1,9.71%
14,Cc1ccc(S(=O)(=O)c2ccc(Cl)cc2)cc1S(=O)(=O)N1CCOCC1,3.5%
15,CCc1nc(SCC(=O)c2ccc(Cl)s2)c2oc3ccccc3c2n1,9.25%
16,COc1cccc(CC2(CO)CCCN(Cc3ccc(-c4ccco4)cc3)C2)c1 (centres unmarked),9.67%
17,Cc1ccc(C)c(NC(=O)Cn2nc(-c3ccccc3)nc2-c2ccccc2)c1,16.6%
18,CCn1c(C)cc(C(=O)CSc2nnnn2C2CCCC2)c1C,-9.53%
19,COc1cc(OC)c(OC)cc1CN1CCCC(C(=O)c2ccc3c(c2)OCO3)C1 (centres unmarked),-27.7%
20,COc1cc(NC(=O)CSc2ncnc3scc(-c4ccccc4)c23)c(C(=O)O)cc1OC,11.2%
21,CCCN(CC(=O)Nc1cc(C)on1)S(=O)(=O)c1cccc(C(F)(F)F)c1,11.3%
22,O=C(Cn1cnc2cc([N+](=O)[O-])ccc2c1=O)Nc1ccccc1Cl,6.18%

row,SMILES,"hERG current change (%, negative = inhibition) at 1uM"
1,COc1ccc(NS(=O)(=O)c2cccc(C(=O)N3CCCC(C)C3)c2)cc1 (centres unmarked),3.3%
2,Cc1cc(-c2nn(-c3ccccc3F)cc2CN2CCC(O)CC2)c(C)s1,-0.852%
3,O=C(N1CCOCC1)N1c2ccccc2CC(N2CCOCC2)c2ccccc21 (centres unmarked),17%
4,Cc1ccc(NCc2nnc(SCCN3CCCCC3)n2CC2CCCO2)cc1Cl (centres unmarked),-59.1%
5,COc1ccc(C(=O)C[n+]2cn(C(F)F)c3ccccc32)c(F)c1.[Br-],-0.738%
6,CCOC(=O)C1(Cc2ccccc2)CCN(CC2CC=CCC2)CC1 (centres unmarked),-5.83%
7,O=[N+]([O-])c1ccc(N2CCCC2)c2ncccc12,2.1%
8,O=C(O)C(=O)O.c1ccc(Cc2ccc(OCCCNC3CCCC3)cc2)cc1,-3.05%
9,COc1ccc(C(=O)N/N=C/c2ccc(OC)c(CN3CCCc4ccccc43)c2)cc1,-6.65%
10,CCN1CCCC1CN(Cc1cc2ccc(C)cc2[nH]c1=O)C(=S)Nc1ccc(F)cc1 (centres unmarked),-70.6%
11,Cc1nc2ccccc2c(=O)n1NC(=O)Cc1ccc(Br)cc1,5.31%
12,CCN(CC1CCCN(CCc2cccc(F)c2)C1)C(=O)c1ccc(CSC)o1 (centres unmarked),-52%
13,Fc1ccccc1NC(=S)N1CCOCC1,12.2%
14,CN(C)CCCNC(=O)/C(=C\C=C\c1ccccc1)NC(=O)c1ccc([N+](=O)[O-])cc1,-42%
15,COc1ccc(-n2nc3c(N4CCC(C(=O)NCCc5ccco5)CC4)nnc(C)c3c2C)cc1,19.1%
16,O=C(NCCN1CCCCCC1)c1ccc(CS(=O)(=O)c2ccc(Br)cc2)o1,-37.9%
17,CCCCCn1c(CN2CCN(Cc3ccccc3)CC2)nc2c1c(=O)n(C)c(=O)n2C,-57.9%
18,O=C(/C=C/c1cccc(Br)c1)NC1CCN(Cc2ccccc2)CC1,-27.7%
19,CCCCNC(=O)[C@H]1C[C@H]1[C@@H](O)[C@H](CO)NC(=O)[C@H](Cc1ccccc1)NC(=O)OC(C)(C)C,11.5%
20,CCCCn1c(SCC(=O)N2CCOCC2)nc2ccccc2c1=O,-39.4%
21,COc1ccccc1OCc1ccc(C(=O)NN)cc1,5.11%
22,Fc1cccc(Cc2noc(CN3CCSCC3)n2)c1,17.3%

row,SMILES,"hERG current change (%, negative = inhibition) at 1uM"
1,C=CCOc1cccc(C(=O)N2CCC(CCC(=O)NC3CC3)CC2)c1,12.6%
2,O=C(Cn1cncc1-c1ccc([N+](=O)[O-])cc1)Nc1ccccc1F,-0.387%
3,C/C=C/c1ccc(OCCCCNCc2ccco2)c(OC)c1.O=C(O)C(=O)O,-62.6%
4,Cc1ccc(NC(=O)c2cc(N3C(=O)CCC3=O)ccc2N2CCOCC2)cc1,5.52%
5,COc1ccc(/C=C(\NC(=O)c2ccc(Cl)cc2)C(=O)NCCCN2CCOCC2)cc1OC,9.09%
6,CNC(=O)c1[nH]cnc1C(=O)N[C@@H](CCCCNC(=O)OC(C)(C)C)C(=O)OC(C)(C)C,13.6%
7,O=C(CN1CCN(Cc2ccc3c(c2)OCO3)CC1)Nc1ccc(F)cc1,-82.6%
8,CCOc1ccc(C(=O)N2CCCC2)cc1,10.9%
9,O=c1ccc(-c2nc3cc(Cl)ccc3n2Cc2ccccc2)c[nH]1,-45%
10,COc1ccc(C(=O)CN2CCN(S(=O)(=O)c3cccc([N+](=O)[O-])c3)CC2)cc1,-64.3%
11,Cc1ccc(Nc2nc(N)nc(CN3CCCCCC3)n2)cc1,-45.2%
12,Cc1cccc2cc(CN(Cc3ccc(F)cc3)C(=O)N3CCOCC3)c(=O)[nH]c12,1.19%
13,CS(=O)(=O)N1CCN(C2CCN(Cc3ccccc3)CC2)CC1,7.88%
14,COc1ccc(C[C@H]2CN3C(=NC[C@@H]3Cc3ccc(O)cc3)N2CCNC(=O)c2ccc(C)c(Br)c2)cc1,-18.4%
15,N=c1c(C(=O)NCc2ccco2)cc2c(=O)n3ccccc3nc2n1Cc1ccc(Cl)cc1,-55.7%
16,O=C(Cn1c2c(sc1=O)C1c3ccccc3OCC1CS2)Nc1ccc(Cl)cc1 (centres unmarked),9.64%
17,CC1CN(C(=S)Nc2cccc(Cl)c2Cl)CC(C)O1 (centres unmarked),2.73%
18,Cc1[nH]c2ccccc2c1-c1ccc(Cl)nn1,13.8%
19,Cc1ccc(S(=O)(=O)N2CCN(CC(=O)N/N=C\c3ccncc3)CC2)cc1,-26.2%
20,O=C(O)C1CC(=O)N(Cc2ccc3c(c2)OCO3)C1 (centres unmarked),6.73%
21,COc1ccc(N/C=C/C(=O)c2ccccc2)cc1,11%
22,O=C(O)C1=C[C@@H](C2CC2)C[C@@H](OCCCCO)O1,10.7%

row,SMILES,"hERG current change (%, negative = inhibition) at 1uM"
1,CC1(C)C([N+](=O)[O-])C(c2ccc(O)cc2)NC(c2ccc(O)cc2)C1[N+](=O)[O-] (centres unmarked),10.3%
2,Nc1nc(SCC(=O)c2cccc([N+](=O)[O-])c2)n[nH]1,5.93%
3,O=C(O)c1cc2ccccc2cc1Nc1ccccc1,6.84%
4,N#Cc1ccc(CN2CCN(CC(=O)Nc3ccccc3C(=O)NC3CC3)CC2)cc1,-87.4%
5,Cl.O=C(CCN1CCN(c2ccccc2F)CC1)c1ccc(Br)cc1,-40%
6,Br.Cc1ccc(C2=CSC3=NCCN23)cc1,11.3%
7,O=C1CC(Nc2ccc(N3CCOCC3)cc2)C(=O)N1c1ccccc1F (centres unmarked),3.19%
8,Cc1cc2nc(C3CCN(CC4COc5ccccc5O4)CC3)[nH]c2cc1C (centres unmarked),-65.6%
9,CC(C)CNC1=CC(=O)CC(c2ccco2)C1 (centres unmarked),14.5%
10,CCCCCNC(=O)[C@@H]1CSC2c3ccccc3C(=O)N21 (some centres unmarked),14%
11,Cc1ccc(S(=O)(=O)N(CC(=O)NCc2ccncc2)Cc2ccccc2F)cc1,-53.2%
12,COc1ccc(CCNC(=O)CC2Nc3ccccc3NC2=O)cc1OC (centres unmarked),12.7%
13,Cc1cc(C)cc(NC(=S)NC2CC3CCCC(C2)N3C2CC2)c1 (centres unmarked),-32%
14,Cc1cc(=O)oc2cc(OC(C)C(=O)NC3CCN(Cc4ccccc4)CC3)ccc12 (centres unmarked),-52.6%
15,Cc1ccc(S(=O)(=O)Nc2ccc3c(c2)nc(CCN2CCN(c4ccccn4)CC2)n3C)cc1,-80.7%
16,N#Cc1c2c(c(Nc3ccccc3)n3c1nc1ccccc13)CCC2,10.4%
17,O=C(CN1CCC(C(=O)c2ccc(F)cc2)CC1)Nc1ccc(F)cc1,-31.6%
18,Cc1cc(C)n(Cc2ccc(NC(=O)c3ccc(COc4ccccc4Br)cc3)cc2)n1,-8.42%
19,O=C(N/C(=C/c1ccccc1)C(=O)N1CCCCC1)c1ccc(Br)o1,-0.572%
20,CCOc1ccc(CN2CCN(Cc3ccsc3)C(CCO)C2)cc1CO (centres unmarked),-17.3%
